Source: PubChem
HIF act: HIF pathway transcriptional activators, primary screen, cell-based, U2OS HRE-luciferase, luminescence. U2OS HRE-luciferase reporter; normalized: DMSO 0%, desferrioxamine 100%. activation, % at 7.5 µM (by protocol). 300,000 compounds, 0.32% hits;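 active means mean activation of at least 10% of the iron chelator positive control signal, with at least half of replicates also reaching 10%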
PfM18AAP inh: PfM18AAP inhibitors, malaria aminopeptidase, primary screen, biochemical, QFRET, recombinant enzyme | M18 aspartyl aminopeptidase (Plasmodium falciparum 3D7) | H-Glu-NHMec fluorogenic cleavage | inhibition, % at 7.35 µM | 290,000 compounds, 1.2% hits | AID 1822, 2009;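 active means inhibition above the campaign mean inhibition over all tested compounds plus 3 SD, cut at about 28% in these data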;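 further: 0% = plate median of test compound wells and 100% = 2 mM ZnCl2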
Mot1-301 SUMO: yeast Mot1-301 growth rescue at high temperature, primary screen, SUMOylation pathway inhibitor project, S. cerevisiae, ATP luminescence, 38.5C; growth rescue, % at 18.8 µM; S. cerevisiae Mot1-301 growth rescue; percent above DMSO median, 100 means doubled; 320,000 compounds, 1% hits; AID 2716, 2010;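 active means every valid replicate shows activation above 250% relative to neutral control wells; inactive means the rest, any valid replicate at or below 250%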;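 further: OY570 slx delta 5 strain wells were the positive control but not used for scaling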
ALR H2O2 inh: inhibitors of human ALR sulfhydryl oxidase, primary screen, biochemical, H2O2 detection, HRP-luminol luminescence, single point | FAD-linked sulfhydryl oxidase ALR (Homo sapiens), P55789 | purified ALR, DTT oxidation | inhibition, % (no concentration beside the values) | 290,000 compounds, 3.8% hits;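 active means mean replicate inhibition above about 79%, with every replicate also reaching it, limit read from the data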
Target sequence (P55789 whole entry, looked up): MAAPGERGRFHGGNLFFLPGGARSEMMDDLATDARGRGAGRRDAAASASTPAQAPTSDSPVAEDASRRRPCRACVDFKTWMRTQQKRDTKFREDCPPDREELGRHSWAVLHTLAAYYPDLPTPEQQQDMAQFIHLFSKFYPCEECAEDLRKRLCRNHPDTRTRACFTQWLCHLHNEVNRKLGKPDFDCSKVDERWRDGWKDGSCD
Numbers without * were called inactive; ? = inconclusive; nt = no result shown. In the library only some 5.3% were active in any assay of this set; here they are far more common.

SMILES	HIF act	PfM18AAP inh	Mot1-301 SUMO	ALR H2O2 inh
CSc1nc(-c2ccc(Cl)cc2)c(C#N)c(=O)[nH]1	-0.4	-3.0	5.7	?
CCOc1ccc(NC(=O)CSc2ncn[nH]2)c([N+](=O)[O-])c1	0.0	29.9*	-8.4	-15.4
N#Cc1c(Cl)nc2c(c1C#N)CCCC2	-0.2	-1.2	4.8	97.2*
COc1cc2c(C(=O)Nc3ccc4c(c3)OCO4)cn(CC(C)C)c(=O)c2cc1OC	-0.6	2.6	343.2*	-2.8
CNC(=O)C(C#N)(Cc1cc(C(C)=O)ccc1OC)Cc1cc(C(C)=O)ccc1OC	-0.2	-14.8	-16.4	nt
Cc1[nH]n(-c2ccc([N+](=O)[O-])cc2)c(=O)c1C=NCCN1CCN(C(=O)c2ccccc2)CC1	-0.8	0.8	-56.3	nt
COc1ccc2c(c1)c(C(=O)CN1CCc3ccccc3C1)c(C)n2C	44.1*	4.5	-5.9	0.3
O=C(O)CCNS(=O)(=O)c1ccc2ccccc2c1	-0.2	-10.8	74.9	-12.4
C/C(=N\Nc1ccc(S(=O)(=O)N2CCCCC2)cn1)c1ccc(O)cc1	nt	nt	-4.6	91.4*
CC(Sc1ccc(Cl)cc1)C(=O)N(C)CC(=O)Nc1ccc(N2CCOCC2)cc1 (centres undefined)	0.1	nt	64.9	92.2*
CCOc1ccc(S(=O)(=O)N2CCC(C(=O)NCc3ccco3)CC2)cc1C	-0.2	-2.3	64.4	1.2
Cn1c(CNc2nc3ccccc3n2CCN2CCCCC2)nc2ccccc21	0.2	-2.0	1.3	-7.5
CC(Oc1ccc(Cl)cc1Cl)C(=O)Nc1ccc(O)cc1 (centres undefined)	0.2	4.9	7.1	98.3*
Nc1nonc1-n1nnc(C(=O)N/N=C/c2ccoc2)c1CSc1ccc(Cl)cc1	-0.3	-2.6	-2.7	-2.4
CCN(CCNC(=O)C1CCN(Cc2nc(-c3ccc(Cl)cc3)oc2C)CC1)c1ccccc1	-1.4	-8.7	43.0	98.3*
CCN(CC)c1ccc(NC(=O)CCNS(=O)(=O)c2ccc3c(c2)CCC(=O)N3)c(C)c1	-0.6	15.5	5.7	99.0*
CCN(c1cccc(C)c1)S(=O)(=O)c1cc2c3c(c1)CCN3C(=O)CC2	2.7	nt	3.4	-2.4
CC(=O)Nc1c(O)nc(SCC(=O)Nc2nnc(CC(C)C)s2)[nH]c1=O	nt	-3.8	-0.5	85.4*
CN(CC(=O)Nc1ccc(S(=O)(=O)N2CCCC2)cc1)CC(=O)Nc1cccc(F)c1	53.4*	1.9	-26.2	-5.6
Cc1cc2c(cc1C)CSC(c1ccc3ccccc3c1O)SC2	-1.2	-16.2	-11.2	-12.8
CC(=O)Nc1cc(-c2ccccc2)ccc1O	0.3	6.2	13.3	99.5*
NS(=O)(=O)c1ccc(NC(=O)c2ccc(F)cc2F)c(NC(=O)c2ccc(F)cc2F)c1	-0.2	0.1	-10.3	nt
CN(CC(=O)NCC(c1ccco1)N1CCCCC1)S(=O)(=O)c1ccc(Cl)cc1 (centres undefined)	-0.4	nt	5.2	-1.5
CCCCC(=O)NC(c1ccco1)c1cc(Cl)c2cccnc2c1O (centres undefined)	-0.3	19.7	-9.1	-25.6
COc1cc(NS(C)(=O)=O)ccc1Nc1c2ccccc2nc2ccccc12	nt	nt	12.4	98.6*
SMILES	HIF act	PfM18AAP inh	Mot1-301 SUMO	ALR H2O2 inh
N#Cc1ccccc1OCC(=O)OCC(=O)N1CCCC1	nt	nt	-4.5	-1.0
O=C1NC(=O)/C(=C/c2ccc(OS(=O)(=O)c3ccc(F)cc3F)cc2)N1	41.1*	3.8	1.0	-1.8
Cn1ccc(C(=O)Nc2sc3c(c2C#N)CCC3)n1	0.2	8.3	40.1	-3.2
CCn1c(=NC(=O)CSC(C)=O)sc2cc(F)ccc21	0.0	6.9	-3.3	98.0*
COc1ccccc1N1CCN(C(=O)Cc2ccc(Cl)cc2)CC1	0.7	3.2	-9.6	nt
CC(C)c1ccc2c(c1)C(=O)NC(C)(C)C2	1.1	-6.7	-4.2	92.3*
O=C(CSC1=NCCS1)Nc1cccc(F)c1	0.0	-1.7	-11.9	98.8*
Cc1ccc(Nc2nc(CSc3n[nH]c(N)n3)cs2)cc1	1.5	28.9*	8.0	97.8*
Cc1[nH]c2ccccc2c1C(c1ccncc1)N1CCC(C)CC1 (centres undefined)	-0.2	0.7	161.4	96.6*
Cc1cc(NC(=O)CSc2ccc(F)cc2)no1	0.0	1.8	nt	nt
CCN(CC)S(=O)(=O)c1cc(NC(=O)C(C)N2CCc3ccccc32)ccc1C (centres undefined)	-0.6	-11.7	-5.3	-1.0
CN(C)C=NC1=NN(c2cccc(C(F)(F)F)c2)CC1	-0.2	-9.8	179.9	94.6*
O=c1c(-c2ccc(O)cc2)coc2c([C@@H]3O[C@H](CO)[C@@H](O)[C@H](O)[C@H]3O)c(O)ccc12	nt	nt	15.4	98.7*
N#Cc1c(Sc2ncc(C(F)(F)F)cc2Cl)nsc1C/C=N\OCc1c(F)cccc1Cl	-0.3	-1.3	-19.1	-2.9
Cc1cccc(N2CCN(c3ccc(NC(=O)/C=C(/C(=O)O)c4ccccc4)cc3)CC2)c1	0.3	6.8	19.8	95.8*
O=C(O)Cn1cc(/C=C2/NC(=O)N(c3ccc(Cl)cc3)C2=O)c2ccccc21	0.5	4.8	-17.7	92.2*
CCCCN(CCCC)C(=O)c1sc2nc(N3CCOCC3)c3c(c2c1N)CCCC3	-0.2	31.5*	17.5	nt
COc1cc(OC)cc(-c2n[nH]c(=S)n2-c2ccc3c(c2)OCO3)c1	-0.8	31.7*	-5.7	nt
CCN(CCCNC(=O)CN(C)S(=O)(=O)c1cccc2nsnc12)c1cccc(C)c1	0.1	8.0	-9.1	98.7*
CN1C(C(=O)NCc2cccc(Br)c2)CC2Cn3c(nc4ccccc43)C21 (centres undefined)	-0.7	nt	14.6	nt
CCc1ccc(-c2nc(CN3CCC(C(=O)NCCN(CC)c4ccccc4)CC3)c(C)o2)cc1	-2.8	1.7	-20.2	98.6*
O=C(C1CCC(CNc2c(N3CCCCC3)c(=O)c2=O)CC1)N1CCN(c2ccccn2)CC1 (centres undefined)	0.0	-3.3	-5.4	nt
O=c1c2c(-c3cccs3)csc2[nH]c(=S)n1-c1ccccc1	0.1	5.8	-2.3	90.3*
O=C(CSc1nnc(CNC(=O)c2c(F)cccc2F)o1)Nc1ccc2c(c1)OCCO2	0.0	-1.2	-4.5	98.3*
CCOc1ccc2c(c1)C(NC(C)=O)C(=O)N2CCN1CCOCC1 (centres undefined)	-0.7	20.1	-8.9	-0.2
SMILES	HIF act	PfM18AAP inh	Mot1-301 SUMO	ALR H2O2 inh
Cc1[nH]c2ccc(C(=O)N3CCCCC3)cc2c1C	3.1	1.3	-3.0	95.6*
COc1ccc(NC(=O)Cc2nnc(SCC(=O)Nc3nccs3)n2C)cc1	-0.5	2.4	-8.2	1.3
CC1CCCC(NC(=O)COC(=O)/C=C/c2ccc([N+](=O)[O-])cc2)C1C (centres undefined)	nt	nt	30.1	nt
CCn1cc(C(=O)N[C@H](C(=O)NCCCN2CCOCC2)C(C)C)c(=O)c2cc3c(cc21)OCO3	0.1	-3.1	9.2	0.1
COc1ccc(Cl)cc1S(=O)(=O)Nc1ncn[nH]1	0.4	23.1	161.7	-8.8
COc1cccc(N2CCN(C(=O)CCSCc3ccccc3F)CC2)c1	0.0	1.7	6.0	97.0*
